Source: PubChem BioAssay AID1259240 (Keith Lab, Institute of Cancer Science, University of …, 2017)
Activity calls are given as the source filed them. No stated cut-off is given here; in the data, active means fold change mostly below about -2 (no sharp cut-off); inactive means mostly above about -1.8.

Assay: modulation of TERT promoter-driven luciferase – cell-based, luciferase reporter, human, primary screen (AID 1259240)
Settings: A2780 TERT promoter luciferase reporter, 16 h; at 20 µM, fold versus average of vehicle-only wells

Fold change, active:
O=C1N=C(N2CCOCC2)S/C1=C1\C(=O)N(Cc2ccccc2)c2ccccc21 -2.02
CCc1nc(N)c(C#N)c(-c2cccnc2)c1C -2.52
Cc1nc2cc(-c3ccccc3)nn2c(C)c1CCC(=O)O -6.77
CCc1ccc(CNc2ccc3c(c2)ncn3C(C)C)cc1 -2.78
O=c1cc(CSc2nnnn2-c2ccccc2)nc2nc[nH]n12 -2.26
CCCCN1C(=O)/C(=C2\SC(N3CCCCC3)=NC2=O)c2ccccc21 -8.65
CCOC(=O)c1c(C)n(C)c2ccc(OCC(O)CN3CCCCC3C)cc12 (stereo not given) -2.14

Fold change, inactive:
O=C(CSc1nncc2ccccc12)Nc1ccccc1 1.07
CCNc1nc(C(=O)O)nc(N2CCOCC2)n1 -1.25
O=C(NCCCN1CCCCC1)C1CCC(CNS(=O)(=O)c2cccc3nsnc23)CC1 (stereo not given) -1.15
CCOP(=O)(OCC)C(Nc1ccccn1)c1ccc(F)cc1 (stereo not given) -1.13
Cn1c2ccccc2c2cnn(CC(=O)N3CCN(C4CCCCC4)CC3)c(=O)c21 -1.05
COc1cccc(-c2nc(S(=O)(=O)c3ccc(C)cc3)c(N(C)C)o2)c1 -1.82
O=C1C(=O)N(CC(=O)N2CCCCC2)c2ccccc21 1.04
CCn1c(NCc2ccc(Cl)cc2)nc2ccccc21 1.05
COc1ccccc1-c1c(C)nn2c(N3CCOCC3)cc(C)nc12 1.18
CC(C)C(NS(=O)(=O)c1cccc2nsnc12)C(=O)N1CCCCC1 (stereo not given) 1.43
Brc1cccc(-c2nc3cnccn3c2NC2CCCCC2)c1 -1.11
Cn1c(=O)oc2cc(S(=O)(=O)N3CCCC(C(=O)NCCN4CCCC4)C3)ccc21 (stereo not given) 1.73
Cc1cccc(C(=O)N2N=C(c3ccc(NS(C)(=O)=O)cc3)CC2c2ccco2)c1 (stereo not given) 1.31
Cc1nc(SCc2c(F)cccc2Cl)c2c(=O)n(C)c(=O)n(C)c2n1 1.27
CSCCC(C(=O)O)N1C(=O)/C(=C/c2cccnc2)SC1=S (stereo not given) -1.77
c1ccc2c(NCCCN3CCOCC3)c3c(nc2c1)CCCC3 -1.45
Cn1c2ccccc2c2cnn(CC(=O)N3CCN(c4ccccn4)CC3)c(=O)c21 -1.1
Cc1cc(C)n(-c2nc3ccccc3n3cnnc23)n1 -1.18
CN(CC(=O)NC(C)(C)C)S(=O)(=O)c1ccc2c(c1)c(=O)n(C)c(=O)n2C -1.36
CN1CCN(C(=O)c2ccc3c(Cl)c4c(nc3c2)CCC4)CC1 1.03
O=C1C2C(c3cccs3)NC(Cc3ccccc3)(C(=O)O)C2C(=O)N1c1ccc(F)cc1 (stereo not given) -1.06
CCOC(=O)N1CCC(Nc2c(NC3CCCCC3C)c(=O)c2=O)CC1 (stereo not given) -1.05
CC(C)NC(=O)Cn1ncc2c3ccccc3n(C)c2c1=O 1.04
Cc1cc(C)cc(N(CC(=O)O)S(=O)(=O)c2ccc3[nH]c(=O)c(=O)[nH]c3c2)c1 1.37
CN(C)C(=O)c1ccc2c(c1)n(C)c(=O)n2C 1.05
COCCNC(=O)CCSc1nc(-c2ccc3c(c2)OCO3)cc(C(F)(F)F)n1 -1.36
CCCSc1nnc2c3ccccc3n(CC)c2n1 -1.73
O=C(CN1C(=O)c2ccccc2S1(=O)=O)N1CCN(c2cccc(Cl)c2)CC1 -1.25
Cc1oc2cc(OC(=O)N3CCOCC3)ccc2c(=O)c1Oc1ccccc1Br -1.46
COc1cc2c(=O)c(S(=O)(=O)c3ccccc3)cn(Cc3ccccc3F)c2cc1OC 1.06
CC(CCc1ccco1)NC(=O)Cn1ncc2c1-c1ccccc1OC2 (stereo not given) 1.12
CN1CCc2c(sc3c2C(=O)NC(c2ccc(OC(=O)c4ccccc4Cl)cc2)N3)C1 (stereo not given) -1.85
COc1cc2cc(=O)[nH]c(C)c2cc1OC 1.08
